The whole screen tested about 16,000 compounds, of which about 5,800 (36%) were called active. Roughly 23% stayed inconclusive and do not appear here. The list shows a part of the results. Unmarked numbers belong to inactive results. Calls come from the whole dose curve; as a rule, active = well fitted curve in the direction sought with a large enough effect; inconclusive = small, poorly fitted or top-dose-only effect, or effect the other way; inactive = no such curve, though single readings can be large or run the other way.

The values below come from PubChem BioAssay AID1851 (National Center for Advancing Translational Sciences (NCATS), 2009).
% is set by controls: 0 for no effect and ±100 for the full control effect.

The target of the assay is Cytochrome P450 2C19 (Homo sapiens) (UniProt P33261). The assay can be described thus: Cytochrome panel assay with activity outcomes. Conditions: recombinant CYP, pro-luciferin dealkylation, luminescence, p450-cyp2c19; series mostly up to 57.1 µM.
Sequence of Cytochrome P450 2C19 (Homo sapiens) (P33261 whole entry, looked up): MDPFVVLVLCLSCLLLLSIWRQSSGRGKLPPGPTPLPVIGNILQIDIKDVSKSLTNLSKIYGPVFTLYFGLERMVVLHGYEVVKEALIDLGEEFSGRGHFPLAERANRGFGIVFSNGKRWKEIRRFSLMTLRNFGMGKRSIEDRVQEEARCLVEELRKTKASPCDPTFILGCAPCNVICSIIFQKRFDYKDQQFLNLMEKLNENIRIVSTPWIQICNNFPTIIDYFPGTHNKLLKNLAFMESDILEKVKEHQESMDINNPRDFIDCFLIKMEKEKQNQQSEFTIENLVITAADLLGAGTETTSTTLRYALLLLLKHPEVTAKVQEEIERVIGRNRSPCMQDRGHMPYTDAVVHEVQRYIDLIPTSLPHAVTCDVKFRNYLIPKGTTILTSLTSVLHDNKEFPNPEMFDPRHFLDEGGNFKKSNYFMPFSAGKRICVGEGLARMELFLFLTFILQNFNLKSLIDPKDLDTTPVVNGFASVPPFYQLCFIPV
Regarding `CCc1nnc(NC(=O)CCC(=O)NCc2ccccc2OC)s1`, the AC50 (as a rule, the concentration at which the activity in the assay is half-maximal) was “inactive”.
On the same count and under the same terms, the result for `COCCn1c(=O)c(-c2ccc(F)cc2)nc2cncnc21` reads “inactive”.
Still for that read-out and setting: then `COc1ccc(CNC(=O)c2csc(Cc3ccc(OC)cc3)n2)cc1`, with 8.91 µM (active); and `Cc1ccc(-n2nnnc2SCC(=O)NNC(=O)c2ccco2)c(C)c1`, with “inactive”; and `O=C(NCCNS(=O)(=O)c1ccccc1Cl)c1cc(OCC(F)(F)F)ccc1OCC(F)(F)F`, with 14.1 µM (active).
With `c1ccc(-c2nc(-c3cccs3)[nH]c2-c2ccccc2)cc1`, the AC50 was 6.31 µM (active).
Consider `COc1cccc(-c2cncnc2NCc2cccc(C)c2)c1`, for which the half-maximal activity concentration (AC50) is 0.794 µM (active).
`Cn1cc(-c2nc3cnc(N4CCNCC4)nc3n(CCc3ccccc3)c2=O)c2ccccc21`: the concentration at half-maximal activity (AC50) was 2 µM (active).
Turning to `CC(C)(C)S(=O)(=O)c1cnc2c(-c3ccc(F)cc3)cnn2c1N`, the half-maximal activity concentration (AC50) was 11.2 µM (active).
The same measure, in the same setting: the result for `O=c1c(-c2nnc(SCc3ccc(Cl)cc3Cl)o2)cccn1Cc1ccccc1` reads 1.26 µM (active); that for `CCN(CC)c1ccc(NC(=O)CN2CCN(c3ccccc3F)CC2)cc1`, 14.1 µM (active); that for `COc1ccc2c(c1)C(=O)N(CCc1ccc(S(=O)(=O)NC(=O)NC3CCCCC3)cc1)C(=O)C2(C)C`, “inactive”.
On to `Nc1c2c(nc3ccccc13)CCCC2`, for which the AC50 entry was “inactive”.
As to `COc1ccc(O[C@H]2C=C[C@@H](c3ccccc3)O[C@@H]2CO/N=C(\C)CCN2CCCCc3nc(C)c(C)cc32)cc1`, the AC50 was 2.51 µM (active).
As for `CC(C)(C)c1ccc(O)c(CN(Cc2c(O)ccc3ccccc23)C2CCCCC2)c1`, the AC50 was 2 µM (active).
Still for that read-out and setting: then `c1ccc(-c2ccccn2)nc1`, with “inactive”; and `O=C(NNc1nc2ccccc2s1)c1ccccc1F`, with 11.2 µM (active).
Regarding `CCCc1c(-c2ccc(O)cc2)nn(-c2ccc(O)cc2)c1-c1ccc(O)cc1`, the AC50 result was “inactive”.
Regarding `C[C@H](N)C(=O)OC(C)(C)Cc1ccc(Cl)cc1`, the AC50 was 3.98 µM (active).
For `O=C(Nc1cccc2cccnc12)[C@@H]1[C@@H](C(=O)O)[C@H]2CC[C@@H]1O2`, the activity, negative = inhibition is 29.3% [at 11.4 µM].
In the case of `O=C(c1ccc2c(=O)n(Cc3ccco3)c(=S)[nH]c2c1)N1CCN(c2ccccc2)CC1`, the AC50 was 2.24 µM (active).
Consider `CCN1CCCC1Cn1cnc2c([nH]c3ccc(C)cc32)c1=O` (configuration not stated), for which the AC50 entry was “inactive”.
Turning to `O=C(Nc1ccccc1)OCc1cc(-c2ccc(Cl)cc2)on1`, the half-maximal activity concentration (AC50) was 2 µM (active).
As to `O=C(Nc1ccccc1)N1CCCC2(CCN(C(=O)c3cnccn3)CC2)C1`, the AC50 result was “inactive”.
The same measure, in the same setting: the result for `CCOC(=O)CSC1=NC(=O)/C(=C\c2ccc(OC(C)=O)cc2)S1` reads 15.8 µM (active); that for `COc1cccc(CNCCNC(=O)c2nonc2N)c1`, 15.8 µM (active); that for `CCn1cc(C(=O)O)c(=O)c2cc(F)c(N3CCNCC3)nc21`, “inactive”.
Same read-out and setting: then `COc1ccc(Nc2cc(C(=O)NCCCN3CCN(C)CC3)c3ccccc3n2)cc1`, with “inactive”; and `CC(C)(C)N(NC(=O)Nc1ccc(Cl)c(Cl)c1)C(=O)c1ccccc1`, with 1.26 µM (active); and `O=C(CSc1ccc(Cl)cc1)Nc1cccc(NC(=O)c2ccco2)c1`, with 2.51 µM (active).
For `Cc1cc(NCc2ccccn2)ccc1Br`, the AC50 is 2.82 µM (active).
With `CC(C)(C)NC[C@@H](O)COc1ccccc1C1CCCC1`, the activity, negative = inhibition is -24.6% [at 25.6 µM].
Consider `O=C=Nc1ccc(Cc2ccc(N=C=O)cc2)cc1` (tested in a mixture with another compound), for which the activity, negative = inhibition was -1.1% [at 11.4 µM].
`O=C(Nc1cccc(F)c1)N1CCCC2(CCNCC2)C1`: the AC50 entry was “inactive”.
Same read-out and setting: the result for `CCCCOc1ccc(CC(=O)NO)cc1` reads “inactive”; that for `Fc1cc2nc(-c3ccncc3)[nH]c2cc1F`, 7.08 µM (active).
Same read-out and setting: then `CCN(CC)C(=O)N1CCN(C)CC1`, with “inactive”; and `Cc1cccc(NC(=S)N(CCc2nc3cc(C)c(C)cc3[nH]2)Cc2cccnc2)c1`, with 3.16 µM (active).
Consider `COc1ccc(NC2=NC(=S)N(c3ccc(C)cc3)C23CCCCC3)cc1`, for which the AC50 result is “inactive”.
On the same count and under the same terms, the result for `Cc1cc(C)cc(N(CC(=O)NCCSc2ccccn2)S(=O)(=O)c2ccccc2)c1` reads 2.24 µM (active).
On to `O=c1c(-c2ccc(Cl)cc2)nc2cnc(N3CCOCC3)nc2n1C1CC1`, for which the AC50 entry was “inactive”.
Take `CCc1c(C)sc(NC(=O)OC)c1C(N)=O`: the AC50 result is “inactive”.
In the case of `Nc1nc(N)c2[nH]cnc2n1` (tested in a mixture with another compound), the activity, negative = inhibition was 6.99% [at 11.4 µM].
As for `COc1ccccc1-c1ccc2ncnc(N(C)C)c2c1`, the half-maximal activity concentration (AC50) was 0.501 µM (active).
`O=S(=O)(O)[C@@H](CO)c1ccccc1` (tested in a mixture with another compound): the activity, negative = inhibition was -9.78% [at 11.4 µM].
Still for that read-out and setting: then `CN1C(C(=O)Nc2ccccn2)=C(O)c2sccc2S1(=O)=O`, with -5.67% [at 25.6 µM]; and `CC[C@@H](CS(=O)(=O)O)[N+](=O)[O-]`, with 45% [at 11.4 µM]; and `COC(=O)C/C=C\[C@H](C)[C@H](CO)NS(=O)(=O)c1ccc(C)cc1`, with 44.8% [at 11.4 µM].
`COC(=O)CC[C@@H](C)[C@H]1CC[C@H]2[C@H]3CC[C@H]4C[C@@H]5CC[C@@]4(C)C3(O5)[C@@H](Br)[C@@H](Br)[C@@]12C`: the activity, negative = inhibition was -31% [at 11.4 µM].
With `CC(C)n1nnnc1SCC(=O)c1ccc2c(c1)OCCO2`, the concentration at half-maximal activity (AC50) is 10 µM (active).
On the same count and under the same terms, then `NC(=O)Nn1c(CCC(=O)O)ccc1-c1ccc(F)cc1`, with “inactive”.
As to `O=C(CN1CCCC1)N/N=C/c1ccc(-c2cccc(Cl)c2)o1`, the AC50 was 22.4 µM (active).
Same read-out and setting: then `Cc1nc2ncnn2c(C)c1CCC(=O)NCc1ccccc1`, with “inactive”; and `CCCCCCCCCCCCC(=O)N1CCCC[C@H]1CNC(=O)[C@@H](N)CCCCN`, with 7.94 µM (active).
As to `O=C1NCC2(CCN(CCc3ccccc3)CC2)O1`, the AC50 entry was “inactive”.
Still for that read-out and setting: then `c1ccc(C[C@@H](Nc2cccnc2)c2ccccc2)cc1`, with 1 µM (active); and `CN(C)c1ccc(-c2cncnc2Nc2ccccc2)cc1`, with 0.316 µM (active).
Same read-out and setting: the result for `CCn1c(CC(C)C)n[nH]c1=S` reads “inactive”.
As to `Cn1c([N+](=O)[O-])cnc1COC(N)=O`, the AC50 result was “inactive”.
As to `COc1ccc(-c2nc3cnc(OC)nc3n(CCc3ccccc3)c2=O)cc1`, the AC50 result is “inactive”.
On the same count and under the same terms, then `CC(C)(C)c1ccc(NS(=O)(=O)c2ccc(N)cc2)cc1`, with 0.398 µM (active).
`CCn1c(-c2ccc(N(C)C)cc2)nc2ccccc21`: the half-maximal activity concentration (AC50) is 39.8 µM (active).
On the same count and under the same terms, then `CCOCC(=O)Nc1cc(-c2cn3cccnc3n2)ccc1C`, with “inactive”.
The same measure, in the same setting: the result for `C/C(=N\NC(=O)COc1ccc([N+](=O)[O-])cc1)C(C)(C)C` reads “inactive”.
Regarding `COc1cccc([C@H]2Oc3ccc(OC)cc3/C(=N\O[C@@H](C)c3cn([C@H](CO)Cc4ccccc4)nn3)[C@@H]2O)c1`, the activity, negative = inhibition was -44.2% [at 11.4 µM].
`O=C(O)C[n+]1ccccc1`: the activity, negative = inhibition was -3.69% [at 11.4 µM].
With `CC(=O)O[C@]1(C(C)=O)CC[C@@H]2[C@@H]3C=C(C)C4=CC(=O)CC[C@@]4(C)[C@H]3CC[C@]21C`, the AC50 result is “inactive”.
Consider `O=C(CCNS(=O)(=O)c1ccc2c(c1)CCC(=O)N2)NCc1ccc2c(c1)OCO2`, for which the AC50 result was “inactive”.
Same read-out and setting: then `COCCNc1cc(-c2ccccc2C)ncn1`, with 15.8 µM (active); and `CN1CCN(c2nc(-c3ccoc3)nc3ccccc23)CC1`, with “inactive”; and `O=C(c1ccncc1)N1CCC2(CC1)CCN(c1ncccn1)CC2`, with 2.51 µM (active).
Still for that read-out and setting: then `Cc1ccc(OC[C@H](O)[C@H](C)NC(C)C)c2c1CCC2`, with “inactive”.
Take `O=C(O)c1ccccc1-c1ccccc1C(=O)Nc1ccc2c(c1)Cc1cc(F)ccc1-2`: the activity, negative = inhibition is -34% [at 11.4 µM].
On to `Nc1ncnc2c1ncn2CCCCC(=O)O`, for which the activity, negative = inhibition was 24.1% [at 11.4 µM].
For `O=C1c2ccccc2C(=O)N1C[C@]1(C(=O)O)NCCS1(=O)=O`, the activity, negative = inhibition was -9.77% [at 11.4 µM].
On the same count and under the same terms, the result for `CCOC(=O)N/N=C1/C[C@@H](O)[C@@H](O)[C@@H]2[C@@H]3C(=O)N([C@@H](C)c4ccccc4)C(=O)[C@H]3CC[C@H]12` reads 12.9% [at 11.4 µM].
In the case of `OC[C@H]1NC[C@H](O)[C@@H](O)[C@H]1O`, the AC50 result was “inactive”.
Same read-out and setting: then `CCOC(=O)N1CCN(c2c(-c3ccccc3)c3cc(Cl)ccc3[nH]c2=O)CC1`, with 3.16 µM (active); and `O=C1SC(c2ccccc2)=C/C1=C\N1CCCCC1`, with 2 µM (active); and `NS(=O)(=O)c1cc2c(cc1Cl)NC(CSCc1ccccc1)=NS2(=O)=O`, with “inactive”.
On the same count and under the same terms, the result for `CC[N+](CC)(CC)CC[C@](O)(c1ccccc1)C1CCCCC1` reads “inactive”; that for `O=C1Nc2ccccc2C(O)(C(=O)NCc2ccc3c(c2)OCO3)N1c1ccc(Cl)c(Cl)c1` (configuration not stated), “inactive”; that for `CN(Cc1cc(C(C)(C)C)cc(Br)c1O)Cc1cc(C(C)(C)C)cc(Br)c1O`, 3.16 µM (active).
As to `Cc1cc(NC(=S)NC(=O)CC(C)C)ccc1Br`, the AC50 is 3.55 µM (active).
Still for that read-out and setting: the result for `CN=C(NC#N)Nc1ccc(C2=NNC(=O)C[C@@H]2C)cc1` reads “inactive”; that for `COc1cccc(-c2nc(NCc3cccnc3)c3ccccc3n2)c1`, 25.1 µM (active).
Still for that read-out and setting: the result for `COc1ccc(OCc2nnc(SCC(=O)O)n2N)cc1` reads “inactive”.
